This is part of a sample that, as a whole, favours compounds with a hit. Of some 79,000 tested, about 15% had one in any assay. Values without a mark were called inactive. The source made the active and inactive calls. Cut-off read from the data, not from the text of the source: active = growth inhibition above about 70%; inactive = the rest.

The experiment can be described thus: NCI Yeast Anticancer Drug Screen. Data for the cln2 rad14 strain (AID 165).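 Note: 0% = growth equal to vehicle treated cultures.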 Conditions: S. cerevisiae cln2 rad14 strain, at 50.0 µM, stronger effect = higher value. In outline:
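The screen exposed genetically defined yeast (cln2 rad14) to test compounds and scored growth inhibition relative to vehicle-treated controls.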
Take `O=C(N/N=C/c1ccccc1O)c1ccccc1-n1cccc1`: the growth inhibition was 45%.

For `O=C1CN(CCN2CCOCC2)CC(=O)N2Cc3ccccc3CN12`, the growth inhibition is 62.6%. Consider `CCC[CH2][Sn]([CH2]CCC)([NH]c1ncnc2[nH]cnc12)[NH]c1ncnc2[nH]cnc12`, for which the growth inhibition was 85.2% (active). The value for `Oc1ccc(Br)cc1C=Nc1c(NC2CCCCC2)oc2ccc(Br)cc12` was 37%.

Turning to `Cc1cc2c(C(C)C)c(O)c(O)c3coc(/c1=c1/c(C)cc4c(C(C)C)c(=O)c(=O)c5coc1c45)c32`, the growth inhibition was 98.8% (active). The value for `O=C1c2ccccc2C(=O)N1/N=C\c1ccccc1[N+](=O)[O-]` was -29.1%; that for `O[C@H](CNCCS)[C@@H](O)CNCCS` was 28.5%.

Consider `C[C@]12CC[C@H](O)CC1=CC[C@@H]1C2CC[C@]2(C)C(=O)N(N)C(=O)CC12` (some centres not stated), for which the growth inhibition was 88.4% (active). With `O=C(C(/C=N/C(=S)NCc1ccccc1)=C(/O)c1ccccc1)c1ccccc1`, the growth inhibition is 97.7% (active). The value for `C=CC1(c2ccc(-c3ccccc3)cc2)OCCO1` was 7.15%. Take `C=C1CC(COc2ccc3c(C)cc(=O)oc3c2)(c2ccccc2)OC1=O` (configuration not stated): the growth inhibition is 32%.

With `CN(C)CCCNc1c2ccccc2nc2ccc([N+](=O)[O-])cc12`, the growth inhibition is 52.5%.

For the molecule `CN1CCC(OC(=O)c2ccc3ncccc3c2)CC1`, the growth inhibition was 85.6% (active). With `COc1ccc(/C=C2/C(=O)N(C(=O)c3ccccc3O)N=C2C)cc1OC`, the growth inhibition was 56.5%. The value for `CC1([N+](=O)[O-])C(=O)C2(N3CCOCC3)CCCC2C1c1ccccc1` (configuration not stated) was -7.7%. The value for `COc1ccc(C2=C(Cl)C(=O)N(c3ccc(C)cc3)C(=O)C2(Cl)Cl)cc1` was 54.3%; that for `COc1ccnc(-c2cc(OC)cc(/C(N)=N/O)n2)c1` was 93.8% (active).

In the case of `Nc1ccccc1CCc1ccccc1`, the growth inhibition was 67%.

In the case of `COC(=O)c1ccc(OCCC(=O)CCl)cc1`, the growth inhibition is 69.1%. The value for `CCCCCCCCCCCCS(=O)(=O)CC(Br)C(=O)c1ccco1` (configuration not stated) was 93.7% (active); that for `FC(F)(F)C(F)(F)C1(F)C(F)(F)C(F)(F)C(F)(F)C(F)(F)C1(F)F` was 97.2% (active); that for `O=C(O)C(O)C(O)C(O)C(O)CO.[Ag]` (configuration not stated) was 99.3% (active).

These data come from PubChem BioAssay (NCI).
